From PubChem BioAssay (EPA / NIEHS)
Active and inactive are the calls of the source. How the source made its calls: active means hit-call score of the fitted dose curve at least 0.9, where 1 is the maximum; inactive means score below 0.9.

Columns and labels:
Conditions in all cases: mRNA level, 48 h; actives raise or lower the signal
[1] = read-out: growth arrest and DNA damage 45 (GADD45G), GADD45G (gene 10912); test: LTEA_HepaRG_GADD45G: Life Technologies and Expression Analysis (LTEA) Assay for growth arrest and DNA damage 45 (GADD45G) using HepaRG (AID 2283499)
In short: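 HepaRG, 48 h exposure, top 100 uM, half-log 8-point series, 0.5% DMSO vehicle, duplicates. Readout: GADD45G transcript by qRT-PCR (Fluidigm array), housekeeping-normalised (ACTB/GAPDH/POLR2A). Bidirectional curve fit vs DMSO baseline.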

[2] = read-out: Glutamate-cysteine ligase regulatory (GCLM), GCLM (gene 2730); test: LTEA_HepaRG_GCLM: Life Technologies and Expression Analysis (LTEA) Assay for Glutamate-cysteine ligase regulatory (GCLM) using HepaRG (AID 2283500)
In short: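 Endpoint is GCLM transcript level by qRT-PCR, normalized to three housekeeping genes, after 48 h chemical exposure of human HepaRG cells (0.5% DMSO vehicle, top 100 uM, half-log dilutions). Fitting was bidirectional relative to DMSO.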

[3] = read-out: Glutathione S-transferase M3 (GSTM3), GSTM3 (gene 2947); test: LTEA_HepaRG_GSTM3: Life Technologies and Expression Analysis (LTEA) Assay for Glutathione S-transferase M3 (GSTM3) using HepaRG (AID 2283501)
In short: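 qRT-PCR read-out of GSTM3 transcript, normalized to three housekeeping genes, from human HepaRG cells after 48 h chemical exposure. Eight-point half-log series, top 100 uM, 0.5% DMSO vehicle; gain or loss fitted relative to DMSO baseline.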

[4] = read-out: Heat shock 70 kDa protein 1 (HSPA1A), gene 3303; test: LTEA_HepaRG_HSPA1A: Life Technologies and Expression Analysis (LTEA) Assay for Heat shock 70 kDa protein 1 (HSPA1A) using HepaRG (AID 2283502)
In short: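 Cells were plated and cultured for 48 h, then switched to serum-free induction medium. Chemicals were added at eight half-log concentrations up to 100 uM for 48 h. RNA was then isolated and HSPA1A measured by qRT-PCR with bidirectional curve fitting against DMSO.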

[5] = read-out: 3-Hydroxy-3-Methylglutaryl-CoA Synthase 2 (HMGCS2), HMGCS2 (gene 3158); test: LTEA_HepaRG_HMGCS2: Life Technologies and Expression Analysis (LTEA) Assay for 3-Hydroxy-3-Methylglutaryl-CoA Synthase 2 (HMGCS2) using HepaRG (AID 2283504)
In short: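 qRT-PCR read-out of HMGCS2 transcript, normalised to three housekeeping genes, in HepaRG cells after 48 h chemical exposure. Eight-point curves from 100 uM, half-log dilutions, 0.5% DMSO vehicle; gain or loss fitted relative to DMSO baseline.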

[6] = read-out: HGF (gene 3082); test: LTEA_HepaRG_HGF: Life Technologies and Expression Analysis (LTEA) Assay for Hepatocyte Growth Facto (HGF) using HepaRG (AID 2283505)
In short: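 HepaRG, 48 h dosing, 8-pt half-log series from 100 uM in 0.5% DMSO, duplicates. Readout: TaqMan qRT-PCR of HGF mRNA, housekeeping-normalized; bidirectional curve fit vs DMSO baseline.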

[7] = read-out: Insulin Like Growth Factor 1 (IGF1), IGF1 (gene 3479); test: LTEA_HepaRG_IGF1: Life Technologies and Expression Analysis (LTEA) Assay for Insulin Like Growth Factor 1 (IGF1) using HepaRG (AID 2283506)
In short: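 Cells are thawed, plated and cultured 48 h, then exposed in duplicate to chemical (highest 100 uM, half-log steps, 0.5% DMSO) for another 48 h. Total RNA is analysed by Fluidigm qRT-PCR for IGF1 expression relative to vehicle.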

[8] = read-out: Intercellular Adhesion Molecule 1 (ICAM1), ICAM1 (gene 3383); test: LTEA_HepaRG_ICAM1: Life Technologies and Expression Analysis (LTEA) Assay for Intercellular Adhesion Molecule 1 (ICAM1) using HepaRG (AID 2283507)
In short: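 HepaRG, 48 h exposure, 8-pt half-log series from 100 uM, 0.5% DMSO vehicle, duplicates. Readout: TaqMan qRT-PCR mRNA, housekeeping-normalized (ACTB/GAPDH/POLR2A). Bidirectional curve fit vs DMSO baseline.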

[9] = read-out: Insulin-like growth factor-binding protein 1 (IGFBP1), IGFBP1 (gene 3484); test: LTEA_HepaRG_IGFBP1: Life Technologies and Expression Analysis (LTEA) Assay for Insulin-like growth factor-binding protein 1 (IGFBP1) using HepaRG (AID 2283508)
In short: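 qRT-PCR mRNA read-out (TaqMan, Fluidigm array), normalised to three housekeeping genes; HepaRG cells, 48 h exposure, 8-pt half-log series from 100 uM, 0.5% DMSO vehicle; bidirectional curve fit vs DMSO baseline.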

[10] = read-out: Interleukin 6 (IL6), IL6 (gene 3569); test: LTEA_HepaRG_IL6: Life Technologies and Expression Analysis (LTEA) Assay for Interleukin 6 (IL6) using HepaRG (AID 2283509)
In short: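 qRT-PCR read-out of IL6 transcript, normalized to three housekeeping genes, after 48 h chemical exposure of HepaRG cells; 8-point half-log series, top 100 uM, 0.5% DMSO vehicle. Bidirectional curve fitting against DMSO baseline.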

[11] = read-out: Interleukin 6 Receptor (IL6R), IL6R (gene 3570); test: LTEA_HepaRG_IL6R: Life Technologies and Expression Analysis (LTEA) Assay for Interleukin 6 Receptor (IL6R) using HepaRG (AID 2283510)
In short: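 Cells were thawed, plated and cultured 48 h, then medium was changed to serum-free induction medium. Chemicals were added in duplicate (100 uM top, half-log steps, 0.5% DMSO) for 48 h. Lysates were analyzed by qRT-PCR for IL6R expression.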

[12] = read-out: Potassium channel subfamily K member 1 (KCNK1), KCNK1 (gene 3775); test: LTEA_HepaRG_KCNK1: Life Technologies and Expression Analysis (LTEA) Assay for Potassium channel subfamily K member 1 (KCNK1) using HepaRG (AID 2283511)
In short: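 HepaRG, 48 h exposure, 8-pt half-log series top 100 uM, 0.5% DMSO vehicle, duplicates. Readout: KCNK1 transcript by qRT-PCR (Fluidigm array), housekeeping-normalized; bidirectional curve fit relative to DMSO baseline.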

[13] = read-out: Keratin 19 (KRT19), KRT19 (gene 3880); test: LTEA_HepaRG_KRT19: Life Technologies and Expression Analysis (LTEA) Assay for Keratin 19 (KRT19) using HepaRG (AID 2283512)
In short: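 HepaRG, 48 h chemical exposure, 8-pt half-log CRC from 100 uM, 0.5% DMSO vehicle, duplicates. Readout: TaqMan qRT-PCR of KRT19 mRNA, housekeeping-normalized (ACTB/GAPDH/POLR2A). Bidirectional fit vs DMSO baseline.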

[14] = read-out: JUN Transcription Factor, JUN (gene 3725); test: LTEA_HepaRG_JUN: Life Technologies and Expression Analysis (LTEA) Assay for JUN Transcription Factor using HepaRG (AID 2283513)
In short: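 Read-out is JUN transcript level by TaqMan qRT-PCR, normalized to ACTB, GAPDH and POLR2A, after 48 h chemical treatment of HepaRG cells. Concentration-response spanned eight half-log points up to 100 uM in 0.5% DMSO.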

[15] = read-out: Lipase C (LIPC), LIPC (gene 3990); test: LTEA_HepaRG_LIPC: Life Technologies and Expression Analysis (LTEA) Assay for Lipase C (LIPC) using HepaRG (AID 2283514)
In short: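 HepaRG, 48 h exposure, 8-pt half-log series from 100 uM in 0.5% DMSO, duplicates. Readout: LIPC mRNA by Fluidigm qRT-PCR, housekeeping-normalized (ACTB/GAPDH/POLR2A). Gain or loss fitted bidirectionally against DMSO baseline.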

[16] = read-out: Lipoprotein lipase (LPL), LPL (gene 4023); test: LTEA_HepaRG_LPL: Life Technologies and Expression Analysis (LTEA) Assay for Lipoprotein lipase (LPL) using HepaRG (AID 2283515)
In short: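 HepaRG, 48 h exposure, 8-pt half-log dilutions from 100 uM, 0.5% DMSO vehicle, duplicates; qRT-PCR (Fluidigm array) of LPL mRNA vs housekeeping genes; bidirectional curve fit relative to DMSO baseline.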

[17] = read-out: MicroRNA 122 (MIR122), gene 406906; test: LTEA_HepaRG_MIR122: Life Technologies and Expression Analysis (LTEA) Assay for MicroRNA 122 (MIR122) using HepaRG (AID 2283516); further: the transcript read is the microRNA miR-122
In short: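 Human liver HepaRG cultures receive test chemicals for 48 h at eight half-log concentrations from 100 uM. Expression is quantified by qRT-PCR with ACTB/GAPDH/POLR2A normalization and fitted bidirectionally against 0.5% DMSO.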

[18] = read-out: matrix metalloproteinase-10 (MMP10), MMP10 (gene 4319); test: LTEA_HepaRG_MMP10: Life Technologies and Expression Analysis (LTEA) Assay for matrix metalloproteinase-10 (MMP10) using HepaRG (AID 2283517)
In short: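 Transcript levels come from Fluidigm qRT-PCR normalized to three housekeeping genes, with curves fitted bidirectionally against 0.5% DMSO. Human HepaRG cells were dosed for 48 hours at concentrations up to 100 uM.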

[19] = read-out: MYC, MYC (gene 4609); test: LTEA_HepaRG_MYC: Life Technologies and Expression Analysis (LTEA) Assay for MYC using HepaRG (AID 2283518)
In short: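 qRT-PCR read-out of MYC transcript (Fluidigm TaqMan, housekeeping-normalized) after 48 h chemical exposure of HepaRG cells; eight concentrations, top 100 uM, half-log steps. Bidirectional curve fitting against 0.5% DMSO vehicle baseline.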

Measured: outcome

NCCO
inactive: all assays above

CC1(C)CC(N=C=O)CC(C)(CN=C=O)C1 (stereo not given)
inactive: all assays above

NCC1(Cc2noc(=O)[nH]2)CCCCC1
inactive: all assays above

NS(=O)(=O)c1cc2c(cc1Cl)NCNS2(=O)=O
inactive: all assays above

C=CCOC(=O)c1ccccc1C(=O)OCC=C
inactive: all assays above
